47 compounds from ChEMBL document CHEMBL3988442, “University of Dundee, Small-Polar-MMV Screening Library” (2021) can be followed below.

The target of assay [1] is T1, Aspartate--tRNA(Asp/Asn) ligase (Mycobacterium tuberculosis (strain ATCC 25618 / H37Rv)) (UniProt P9WFW3). Further: in the data most compounds retested in dose-response had high values.
T1 sequence (whole entry): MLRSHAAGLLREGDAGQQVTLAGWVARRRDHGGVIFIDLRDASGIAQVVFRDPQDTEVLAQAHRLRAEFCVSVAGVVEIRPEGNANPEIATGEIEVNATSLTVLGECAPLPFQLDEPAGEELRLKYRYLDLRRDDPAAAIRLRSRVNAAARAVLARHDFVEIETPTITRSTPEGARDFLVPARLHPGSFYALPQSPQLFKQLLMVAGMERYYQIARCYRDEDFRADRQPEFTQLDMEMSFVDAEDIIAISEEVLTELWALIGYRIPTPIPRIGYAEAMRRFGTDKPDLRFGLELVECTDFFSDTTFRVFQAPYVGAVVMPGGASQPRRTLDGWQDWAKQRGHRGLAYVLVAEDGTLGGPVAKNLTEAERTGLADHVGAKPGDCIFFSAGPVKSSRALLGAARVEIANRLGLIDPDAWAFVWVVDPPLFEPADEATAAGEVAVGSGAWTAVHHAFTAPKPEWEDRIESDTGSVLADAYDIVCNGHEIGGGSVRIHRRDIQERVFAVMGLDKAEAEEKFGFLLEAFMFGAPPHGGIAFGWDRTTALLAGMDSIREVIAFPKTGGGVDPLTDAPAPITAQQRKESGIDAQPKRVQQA
The assay can be described thus: Assay for Asp RNA synthetase-1 from Mycobacterium tuberculosis. In kind it is functional. More on the design: scale not given: direction of the effect not stated beside the values. The note with it: 30 µM.

For assay [2], the target named is Shiga toxin 2 (Escherichia coli O157:H7) (UniProt P09385+P09386). The assay can be described thus: E. coli 0.157:H7 Shiga Toxin SOP - stx2 screening assay. In kind it is functional. Also on record: scale not given: direction of the effect not stated beside the values. The conditions noted are these: 30 µM.

With `O=C(NC[C@H]1OC[C@@H]2CCN(C(=O)c3ccco3)C[C@@H]21)C1CC1`, the Percent Effect in assay [1] was 3.37%; in assay [2] it was -7.69%.

Consider `Cc1c(C2CCCN(C(=O)Cc3ccccn3)C2)n2c(nc1=O)CCC2` (centres undefined), for which the values for the Percent Effect in assay [1] and in assay [2] were 2.63% and -14.2%, respectively.

Take `CC(=O)NCCNC(=O)c1sc(-c2ccc(C)cc2C)nc1C`: the Percent Effect amounted to 3% in assay [1] and 2.48% in assay [2].

Turning to `CN(C)c1cc(C(=O)NCCc2nnc(-c3ccco3)[nH]2)ccn1`, the values for the Percent Effect in assay [1] and in assay [2] were -1.56% and -46.4%, respectively.

For the compound `Cc1csc(N2CCN(C(=O)CCn3cncn3)CC2)n1`, the values for the Percent Effect in assay [1] and in assay [2] were -4.23% and -2.86%, respectively.

On to `CCCn1ccc(C(=O)N2CCOC(c3nc(-c4cccs4)no3)C2)n1` (centres undefined), for which the results for the Percent Effect in assay [1] and in assay [2] were 0.28% and -0.831%, respectively.

For `Cc1cc(C2CCCN2Cc2cc(=O)n(C)c(=O)n2C)on1` (centres undefined), the Percent Effect in assay [1] came out at 0.485%; in assay [2], 14.1%.

With `O=C(Cc1cccnc1)N1CCC2(CC1)CCN(C1CCOCC1)C2`, the Percent Effect was 1.28% in assay [1] and -40.8% in assay [2].

As to `CCCNC(=O)C1CCN(Cc2csc(C(C)(C)C)n2)CC1`, the Percent Effect in assay [1] was -0.628%; in assay [2], 7.25%.

With `CN(C)c1cncc(C2CCN(CCO)CC2)n1`, the values for the Percent Effect in assay [1] and in assay [2] were -2.69% and -4.99%, respectively.

Take `CCOCCCNC(=O)c1cn(CC)nc1C`: the Percent Effect in assay [1] was -4.5%; in assay [2] it was -51.1%.

For the compound `COCC1CN(Cc2ccc(C)o2)Cc2cn(C)nc21` (centres undefined), the Percent Effect in assay [1] is 11.7%; in assay [2], -13.2%.

Regarding `O=C(Cc1ccc2c(c1)OCO2)N1CCCN(c2ccccc2)CC1`, the figures for the Percent Effect in assay [1] and in assay [2] were 3.17% and 3.72%, respectively.

In the case of `Cn1cc(C(=O)Nc2ccc3c(c2)CN(C(=O)c2ccco2)CC3)nn1`, the Percent Effect in assay [1] is 5.79%; in assay [2] it was -88.9%.

With `CCc1nnc2n1CCN(C(=O)c1ccc3[nH]cnc3c1)C2`, the Percent Effect in assay [1] is -2.2%; in assay [2], -13.3%.

`CN1CCN(C[C@@H]2OC[C@H]3CN(Cc4cccc(F)c4)CC[C@H]32)CC1`: the Percent Effect is -1.14% in assay [1] and 11.3% in assay [2].

`CC(=O)N1CCN(C(=O)c2cnn(-c3ccccc3Cl)c2)CC1`: the Percent Effect came out at 4.65% in assay [1] and 14.3% in assay [2].

In the case of `CS(=O)(=O)N1CCOCC2(CN(Cc3ccsc3)CCO2)C1` (centres undefined), the Percent Effect in assay [1] was -4.1%; in assay [2], 7.57%.

For `Fc1ccc(CN2CCCC(Cn3cncn3)C2)c2ncccc12` (centres undefined), the Percent Effect was 14.3% in assay [1] and -38.7% in assay [2].

Take `CC(=O)NC1CCCN(C(=O)NCc2cccnc2N(C)C)C1` (centres undefined): the Percent Effect in assay [1] is -7.86%; in assay [2] it was -12.4%.

Regarding `Cc1n[nH]c(C2CN(C(=O)Cn3ccccc3=O)CCO2)n1` (centres undefined), the Percent Effect was -3.22% in assay [1] and 10.2% in assay [2].

In the case of `Cc1cc(C2CCCN(C(=O)c3cnn(C)c3)C2)ccn1` (centres undefined), the Percent Effect is -6.03% in assay [1] and -7.91% in assay [2].

With `CCOCCC(=O)N1CCCN(Cc2csc(CC)n2)CC1`, the values for the Percent Effect in assay [1] and in assay [2] were -0.742% and -4.81%, respectively.

Take `CCn1ncc2c1CCCC2NCc1cc(Cl)c(OC)c(OC)c1` (centres undefined): the Percent Effect was -2.06% in assay [1] and 1.68% in assay [2].

As for `CCn1ccnc1-c1nc2cc(S(=O)(=O)N3CCCC3)ccc2n1C`, the Percent Effect in assay [1] is -4.2%; in assay [2] it was -15.7%.

Turning to `COc1cc(CNC2CCc3nc(C)nn3C2)cc2c1OCCO2` (centres undefined), the figures for the Percent Effect in assay [1] and in assay [2] were -2.19% and -2.67%, respectively.

Regarding `c1ccc(CN2CCN(Cc3cscn3)CC2)cc1`, the Percent Effect is -2.48% in assay [1] and 3.98% in assay [2].

On to `COCCN1CCOCC2(CCCN(Cc3ccc(C)o3)C2)C1` (centres undefined), for which the Percent Effect in assay [1] is -0.582%; in assay [2] it was -6.63%.

For the compound `COc1c(CNC2CCN(C(C)(C)C)CC2)c(C(C)C)nn1C`, the Percent Effect in assay [1] is -0.618%; in assay [2], 30.9%.

Turning to `COCC(=O)N1CCCC2(CCN(c3ccsc3)C2=O)C1` (centres undefined), the Percent Effect in assay [1] is -1.49%; in assay [2] it was 0.668%.

Take `CCc1nccn1C1CCCN(C(=O)c2ccc3[nH]c(=O)[nH]c3c2)C1` (centres undefined): the results for the Percent Effect in assay [1] and in assay [2] were -9.98% and -46.4%, respectively.

Consider `CN1CC2(COCCN(C(=O)c3ccco3)C2)OCC1=O` (centres undefined), for which the Percent Effect was 8.76% in assay [1] and 9.96% in assay [2].

`O=C(COCc1nc(-c2ccncc2)no1)N1CCCC1`: the Percent Effect in assay [1] is 15.3%; in assay [2], -21.3%.

On to `COC(=O)c1ccc(C(=O)NS(=O)(=O)c2cncc(Br)c2)cc1`, for which the Percent Effect in assay [1] is -0.323%; in assay [2], 8.86%.

Regarding `COc1cccc(CN2CCCC3(CCN(C(=O)[C@H]4CCCO4)C3)C2)c1` (some centres undefined), the Percent Effect in assay [1] is 2.84%; in assay [2], 5.38%.

In the case of `Cn1cc(CCNC(=O)NCc2nnc3n2CCC3)cn1`, the values for the Percent Effect in assay [1] and in assay [2] were -2% and 5.89%, respectively.

On to `COc1cc(CNCc2ccnc(N3CCOCC3)c2)cc(Cl)c1OC`, for which the Percent Effect in assay [1] is 6.73%; in assay [2] it was 24.1%.

`COc1cc(CNCc2ccc(C(C)O)cc2)cc2c1OCO2` (centres undefined): the Percent Effect in assay [1] is -6.24%; in assay [2], -48%.

On to `O=C([C@@H]1C[C@H]2[C@H](CCN2Cc2nccs2)O1)N1CCOCC1`, for which the Percent Effect is 2.29% in assay [1] and -22.3% in assay [2].

Turning to `CCOc1cccc2c1OCC(C(=O)NS(=O)(=O)Cc1ccccc1)=C2`, the Percent Effect is -0.211% in assay [1] and 23.7% in assay [2].

With `Cc1cc(-c2nnn(CCC(N)=O)n2)ccc1F`, the Percent Effect was -0.912% in assay [1] and -20.8% in assay [2].

Consider `CCCNC(=O)c1cnc(N(C)C)nc1COC`, for which the results for the Percent Effect in assay [1] and in assay [2] were -0.929% and -6.54%, respectively.

Take `O=S(=O)(Cc1ccccc1)NCC1CCN(c2cnccn2)CC1`: the values for the Percent Effect in assay [1] and in assay [2] were 2.52% and 11.3%, respectively.

On to `CCOC[C@@H]1CCC[C@@]12CN(Cc1nccs1)CCO2`, for which the Percent Effect in assay [1] is -0.28%; in assay [2] it was 13.3%.

For the compound `CCc1nnc2n1CCN(CC(=O)Nc1sccc1C#N)C2`, the values for the Percent Effect in assay [1] and in assay [2] were -0.787% and 24.4%, respectively.

On to `CCCN1CCC(N(Cc2ncc(C)o2)C(C)=O)C1` (centres undefined), for which the Percent Effect in assay [1] was found to be 2.38%; in assay [2], 2.8%.

For `CC(C)c1nc(CN2CCN(C(C)c3nc(C4CC4)no3)CC2)no1` (centres undefined), the Percent Effect in assay [1] was -2.84%; in assay [2], 5.21%.
